# According to paper PMC4336329 (PLoS ONE, 2015):
# About 14,000 (4.5%) of roughly 310,000 compounds showed an effect of 50% or more. The effect is printed as a negative number. Many of the other results were omitted from the sample, so strong results are more common in it than they were.
# Target: human ether-à-go-go-related gene (hERG) potassium channel (human, UniProt Q12809)
# Experiment: primary screen, population patch clamp on CHO cells stably expressing hERG; higher = less effect of the substance
# 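Also: peak tail current of the secondary pulse compared with the same well before compound.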
# Sequence of human ether-à-go-go-related gene (hERG) potassium channel (Q12809 whole entry, looked up): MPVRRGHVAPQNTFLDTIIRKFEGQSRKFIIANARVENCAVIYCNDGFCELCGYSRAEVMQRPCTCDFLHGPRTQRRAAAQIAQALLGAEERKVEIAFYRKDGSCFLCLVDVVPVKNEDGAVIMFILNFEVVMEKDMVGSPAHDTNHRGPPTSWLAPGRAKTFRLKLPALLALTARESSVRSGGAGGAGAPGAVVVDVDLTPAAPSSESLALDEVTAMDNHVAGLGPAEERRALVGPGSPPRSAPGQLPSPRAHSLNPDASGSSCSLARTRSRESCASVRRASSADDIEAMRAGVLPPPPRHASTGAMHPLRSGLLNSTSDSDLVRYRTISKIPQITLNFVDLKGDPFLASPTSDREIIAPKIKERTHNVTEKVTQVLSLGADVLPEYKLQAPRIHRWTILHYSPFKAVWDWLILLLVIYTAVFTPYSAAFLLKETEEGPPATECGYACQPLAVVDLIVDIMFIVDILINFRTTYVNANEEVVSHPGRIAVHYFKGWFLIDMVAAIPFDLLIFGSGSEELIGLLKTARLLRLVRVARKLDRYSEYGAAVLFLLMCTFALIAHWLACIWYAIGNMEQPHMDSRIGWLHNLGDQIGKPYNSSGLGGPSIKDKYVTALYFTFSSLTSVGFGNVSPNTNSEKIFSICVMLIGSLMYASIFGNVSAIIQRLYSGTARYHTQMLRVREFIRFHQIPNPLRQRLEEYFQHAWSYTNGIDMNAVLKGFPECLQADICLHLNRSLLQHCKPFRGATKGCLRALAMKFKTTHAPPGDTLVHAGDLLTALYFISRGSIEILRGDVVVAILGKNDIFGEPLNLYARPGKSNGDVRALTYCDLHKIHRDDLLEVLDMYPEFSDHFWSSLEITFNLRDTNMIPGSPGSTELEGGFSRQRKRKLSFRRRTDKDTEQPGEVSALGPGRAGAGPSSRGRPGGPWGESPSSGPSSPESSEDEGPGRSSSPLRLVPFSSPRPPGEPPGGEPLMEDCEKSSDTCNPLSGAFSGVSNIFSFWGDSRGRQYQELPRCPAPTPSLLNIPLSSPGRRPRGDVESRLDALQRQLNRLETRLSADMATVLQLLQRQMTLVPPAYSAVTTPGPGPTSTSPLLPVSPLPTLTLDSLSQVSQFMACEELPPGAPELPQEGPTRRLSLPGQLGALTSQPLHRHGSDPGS
row,Structure (SMILES),"hERG current change (%, negative = inhibition) at 10uM"
1,COc1ccc(CCN=c2c([N+](=O)[O-])nn(-c3cccc(C)c3)n2O)cc1OC,-34.1%
2,O=S(=O)(c1cccc(C(F)(F)F)c1)N(CCCN1CCOCC1)Cc1cccs1,-74.9%
3,Cc1cc(Br)ccc1NC(=O)CN1CCN(c2ccccn2)CC1,-71.5%
4,CN(C)c1ccc(S(=O)(=O)N2CCCCC2)cc1NC(=O)C1CSC2(C)CCC(=O)N12 (stereo not shown),-22.3%
5,Cc1cc(C(=O)NCCCN2CCN(C3CCCCC3)CC2)n(-c2ccccc2)n1,2.76%
6,O=C(CSc1nc(C2CC2)nc2sc3c(c12)CCCC3)NCc1ccco1,-6.99%
7,CCN1CCCC1CNCc1cc(OC)c(OC)c(OC)c1.Cl (stereo not shown),1.63%
8,CCCc1cc2c(cc1NC(=O)c1ccc(C(C)(C)C)cc1)OCO2,-13.8%
9,O=C(CC12CC3CC(CC(C3)C1)C2)NC1CC1,23.2%
10,COc1ccc(C(=O)c2coc3ccc(O)c(CN4CCOCC4)c23)cc1,-51.2%
11,COc1cc2ccccc2cc1C(=O)N1CCN(c2ccccc2O)CC1,-59.7%
12,COc1ccc(NC(=O)COc2coc(CN3c4ccccc4CC3C)cc2=O)cc1 (stereo not shown),5.06%
13,COCC1CCCCN1C(=O)C1CCN(c2nc(-c3ccccc3)nc3c2CCC3)CC1 (stereo not shown),-29.2%
14,CS(=O)(=O)CCC(C(=O)n1nnc2ccccc21)N1C(=O)c2ccccc2C1=O (stereo not shown),-3.22%
15,CCCCn1c(O)c(C(CC)=NCc2cc(OC)cc(OC)c2)c(=O)[nH]c1=O,-13.8%
16,Cc1ccccc1CNC(=O)CCC(=O)N1CCOc2ccccc21,7.41%
17,O=[N+]([O-])c1cc(S(=O)(=O)N2CCCC2)ccc1OCCOc1ccccc1,-32.4%
18,CCOC(=O)N1CCN(C(=O)C2CCC(CNS(=O)(=O)c3ccccc3)CC2)CC1 (stereo not shown),3.18%
19,O=C(/C=C/c1ccc(OCCCF)cc1)N1CCN(Cc2ccccc2)CC1,-65.6%
20,O=C(Nc1ccc(Cl)cc1)N1CCN(C(=O)C2CCCO2)CC1 (stereo not shown),14.9%
21,CN1CCN(C(=O)C2CCC(=O)N(CCc3cccc(F)c3)C2)CC1 (stereo not shown),12.3%
22,Cc1ccc2c(c1)N(CC(=O)N1CCOCC1)C(=O)CO2,4.9%

row,Structure (SMILES),"hERG current change (%, negative = inhibition) at 10uM"
1,CC1CCCN(C(=O)CSc2nnc3n(C4CCCC4)c(=O)c4ccccc4n23)C1 (stereo not shown),-62.7%
2,CC1(C)c2[nH]c3ccccc3c2C[C@@H]2C(=O)N(Cc3ccccc3Cl)C(=O)N21,15.4%
3,Cn1c(CCNC(=O)c2ccco2)nc2cc([N+](=O)[O-])ccc21,-26%
4,CC(C)=C1C2CCC1C(C(=O)Nc1cc(C)cc(C)c1)C2C(=O)O (stereo not shown),14%
5,Cc1cc(C(=O)N2CCCC(C(=O)c3cccc4ccccc34)C2)nc(C)n1 (stereo not shown),-2.09%
6,Cc1cccc(NC(=S)NC2CC3CCCC(C2)N3Cc2cccs2)c1C (stereo not shown),-37.9%
7,Cc1ccc2sc(N(CCN(C)C)C(=O)/C=C/c3cccs3)nc2c1C.Cl,11.8%
8,CC(=O)C[C@@H](O)CC(=O)[C@H]1OC(=O)CC/C=C\Cc2ccccc21,14.4%
9,CCN1CCCC1CNC(=O)c1ccccc1Cl (stereo not shown),-10.6%
10,CCOC(=O)C1CCCN(C(=O)Cn2cccc2C(=O)c2ccccc2)C1 (stereo not shown),-11.5%
11,O=c1cccc(-c2ccccc2)[nH]1,-2.53%
12,CCOC(=O)c1sc(=S)n(-c2ccc(Cl)cc2)c1C,-37.4%
13,CCOC(=O)C(=NCCCN(C)C)NNc1cc(C(F)(F)F)ccc1Cl,-18.5%
14,NC(=O)c1sc2nc(-c3ccccc3)ccc2c1N,18.7%
15,O=S(=O)(Nc1ccc(-c2ccc3nncn3n2)cc1)c1cccs1,15.4%
16,Cc1cc(C)nc(SCc2ccc(C(=O)N/N=C/c3cccnc3)cc2)n1,-17.3%
17,COc1ccccc1CCNC(=O)CN1C(=O)NC2(CCCC2)C1=O,-9.26%
18,CCC(CC)C(=O)c1c[nH]c(C(=O)O)c1,19.6%
19,O=C(COC(=O)c1cnccn1)c1ccc(Br)cc1,0.614%
20,N#Cc1cc2c(nc1SCc1cccc(Cl)c1)CCCCC2,8.72%
21,Cc1cc(C)cc(C(=O)N(CCc2ccccc2)C2CC3CCC(C2)N3C)c1.Cl (stereo not shown),-56.5%
22,Cc1ccc(S(=O)(=O)c2cc3c(=O)n4ccccc4nc3n(C3CCCC3)c2=N)cc1,6.01%

row,Structure (SMILES),"hERG current change (%, negative = inhibition) at 10uM"
1,O=C(O)CCC(=O)N(Cc1cccs1)Cc1cccs1,-2.07%
2,CCc1cccc2c(C(=O)COC(=O)c3nn(C)c(=O)c4ccccc34)c[nH]c12,-65.6%
3,Cc1ccc(C)c2c1cc(C)c1nnc(SCC(=O)c3cccs3)n12,-61.5%
4,CCCc1[nH]n(-c2ccc([N+](=O)[O-])cc2)c(=O)c1C=NCCc1ccc(OC)c(OC)c1,-19.4%
5,COc1cccc(CNCCO)c1OCc1ccc(Cl)cc1.Cl,-18%
6,O=S(=O)(NCCc1ccncc1)c1ccccc1,4.04%
7,COC(=O)C(NNc1ccccc1C)(NC(=O)c1ccc(F)cc1)C(F)(F)F (stereo not shown),-1.2%
8,COc1ccc(OCCOC(=O)c2ccc(F)c(S(=O)(=O)N3CCOCC3)c2)cc1,-13.8%
9,COc1cccc(C(=O)N/N=C/c2ccc(OC3CSC3)cc2)c1,5.4%
10,COc1ccc(CN2C(=O)CN=C2Nc2cc(C)ccc2C)cc1.Cl,1.79%
11,Cc1cc(C)n(-c2nc3ccccc3nc2N2CCN(S(=O)(=O)c3ccc(F)c(C)c3)CC2)n1,9.54%
12,COc1ccc(Cl)cc1NC(=O)NCC1CCN(Cc2ccccc2F)CC1,-37.7%
13,COCCNC(=O)c1ccccc1NS(=O)(=O)c1ccc(Br)s1,0.678%
14,O=C(c1cccs1)c1coc2ccc(O)c(CN3CCOCC3)c12,-69.1%
15,COc1ccc(CNC(=O)COC(=O)c2ccc(C)c(S(=O)(=O)N3CCOCC3)c2)cc1OC,6.13%
16,COc1ccc(C(=O)C2CCCN(C(=O)Cn3ccc(C)n3)C2)cc1OC (stereo not shown),19.1%
17,O=C(c1ccccc1)c1cc(-c2ccccn2)c(N2CCOCC2)s1,-29.4%
18,CCOc1ccc(CNC2CCCc3ccccc32)cc1.O=C(O)C(=O)O (stereo not shown),-68.1%
19,Cc1cccc(N2CCN(C(=O)c3ccc(-n4cncn4)c([N+](=O)[O-])c3)CC2)c1C,-58.9%
20,COc1ccc(C(=O)N2CCN(c3ccc(C(C)=O)cc3F)CC2)cc1S(=O)(=O)NC1CC1,-37.5%
21,COc1ccc(NC(=O)c2sc3ncn(CC(=O)N4CCN(c5ccccn5)CC4)c(=O)c3c2C)c(OC)c1,19.5%
22,COc1ccc(C2(c3ccc(OC)cc3)NC(=O)N(CC(=O)Nc3ccc(OC(F)F)cc3)C2=O)cc1,-19.2%

row,Structure (SMILES),"hERG current change (%, negative = inhibition) at 10uM"
1,CC(=O)n1c(=O)c2ccccc2c(=O)n1-c1ccccc1,3.89%
2,CCC(CC)C(=O)N1CC(=O)Nc2ccc(F)cc2C1c1ccccc1 (stereo not shown),-11.4%
3,COc1ccc(C(=O)Nc2nc3ccccc3[nH]2)cc1OC,-6.47%
4,CSc1ccc(CNc2ncc(-c3cccc([N+](=O)[O-])c3)n2C)cc1.O=C(O)C(=O)O,-66.4%
5,Cc1ccc(CN2CC[C@H]3C=CCc4cccc(c43)C2)cc1,-22.1%
6,CC(=O)c1c(C)[nH]c(C(=O)Nc2nc(-c3ccc(-c4ccccc4)cc3)cs2)c1C,19.3%
7,CCn1c(SCC(=O)Nc2cc(C)on2)nnc1-c1ccco1,-4.87%
8,COc1ccc(Nc2nc(N)c([N+](=O)[O-])c(N3CCCC3)n2)cc1,-22.8%
9,CCOc1cc(NCCN2CCOCC2)c([N+](=O)[O-])cc1OCC,-7.79%
10,COc1ccccc1-n1cc(CN2CCN(CC=C(C)C)C(CCO)C2)cn1 (stereo not shown),-13.7%
11,NC(=O)CSc1nnc(-c2ccc(S(=O)(=O)N3CCCCC3)cc2)n1-c1ccccc1,-14.2%
12,CCOCCCN1CN(Cc2ccco2)CNC1=S,7.86%
13,O=[N+]([O-])c1cc(/C=N\Nc2ccccn2)ccc1Cl,18.4%
14,CC1(C)Cc2cccc(OCC(=O)OCC(=O)c3ccccc3)c2O1,1.43%
15,CC1CCN(S(=O)(=O)c2ccc3c(c2)N(CC(=O)NCCCN2CC(C)CC(C)C2)C(=O)CS3)CC1 (stereo not shown),-66.2%
16,CS(=O)(=O)N(CC(=O)NCc1cccnc1)C1CCCCC1,5.98%
17,COc1cccc(N(C(=O)c2snc(C(N)=O)c2N)C(C(=O)NCC2CCCO2)c2ccc3ncccc3c2)c1 (stereo not shown),-16.8%
18,Cc1cccc(Cn2c(SCCN3CCCCC3)nc3c2c(=O)[nH]c(=O)n3C)c1,-79.1%
19,CCOC(=O)c1c(CSCc2ccccc2)oc2ccc(O)c(CN(C)C)c12.Cl,-73.4%
20,CC1CN(Cc2cn(C)nc2-c2ccc(Oc3ccccc3)cc2)CCN1C (stereo not shown),-57.2%
21,CCC(C)[C@H](NC(=O)N1CCn2c1nc1ccccc12)C(=O)NCCc1ccccc1 (stereo partly shown),-2.42%
22,Cc1cc2occ(CC(=O)N(CC(C)C)c3c(N)n(Cc4ccccc4)c(=O)[nH]c3=O)c2cc1C,-18.4%
